# KB-V1 cytotox – qHTS assay for MDR1-selective chemotherapeutics: Primary screen using the drug-selected MDR subline cells KB-V1 | Potency, µM (top dose mostly 46.1 µM), most hits filed as cytotoxic | KB-V1 MDR cells viability, CellTiter-Glo, 72 h | 3.4% of 400,000 active; further: potency means the concentration at half of the fitted maximal effect; nearly all actives have a fitted effect of over 60% in size
#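 Readout: CellTiter-Glo luminescence, 10 min after addition. Cells: KB-V1 MDR subline, 72 h at 37 degrees C with compound. Analysis: corrected, normalized data fitted to concentration-effect curves.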
# IL-1B inflam inh – qHTS for Inhibitors of Inflammasome Signaling: IL-1-beta AlphaLISA Primary Screen; 4.7% of 360,000 active; AID 743279, 2014; THP-1 LPS/ATP IL-1B secretion, AlphaLISA, 16 h; active compounds read low; activity change, % at 57.5 µM; in the data active means activity change below about -50%; inconclusive means mostly about -30% to -49%
#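 Secreted IL-1B measured by AlphaLISA bead assay after 16 h compound exposure of THP-1 cells; compounds (final up to 57.5 uM) added 1 h before LPS (250 ng/mL) and ATP (1.25 mM) stimulation; lower signal means less secretion.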
# KB-3-1 cytotox – qHTS assay for MDR1-selective chemotherapeutics: Primary screen using the parental adenocarcinoma cell KB-3-1; KB-3-1 viability, CellTiter-Glo ATP luminescence, 72 h; Potency, µM (titrated, usually from 46.1 µM), most hits filed as cytotoxic; 1.4% of 400,000 active; AID 1347075, 2019; further: potency means the concentration at half of the fitted maximal effect; nearly all actives have a fitted effect of over 60% in size
#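 Cytotoxicity in the drug-sensitive parental line KB-3-1 was scored as loss of CellTiter-Glo luminescence following 72 h incubation with compound. Values come from curve fitting of normalized concentration-response data.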
# HT1080 IDH1KD tx – qHTS for induction of synthetic lethality in tumor cells producing 2HG: qHTS for the HT-1080-IDH1KD cell line; HT-1080 IDH1 knockdown viability, ATP luminescence, 48 h; 2% of 360,000 active; Potency, µM (highest dose often 46.1 µM), for the others: at the top dose activity, negative = toxicity, hits mostly cytotoxic; AID 686971, 2013;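 further: potency means the concentration at half of the fitted maximal effect; 0% = DMSO wells and -100% = cell-free medium wells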
#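 % activity derives from luminescence (CellTiter-Glo), normalised to DMSO and no-cell wells. HT-1080-IDH1KD cells, 750/well, had 48 h compound exposure at 37 °C.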
# HT1080-NT tox – qHTS for induction of synthetic lethality in tumor cells producing 2HG: qHTS for the HT-1080-NT fibrosarcoma cell line; HT-1080-NT fibrosarcoma viability, CellTiter-Glo ATP luminescence, 48 h; Potency, µM (highest dose often 46.1 µM), without a hit: top-dose activity, negative = less viability, usual class: cytotoxic; 1.6% of 360,000 active;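 further: NT is the 2HG producing partner of a matched IDH1 knockdown line; potency means the concentration at half of the fitted maximal effect; 0% = DMSO-treated cells and -100% = media-only wells without cells; nearly all actives have a fitted effect of over 55% in size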
#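 HT-1080-NT; 750 cells/well; 5% FBS RPMI; 48 h compound, 37 degrees C; CellTiter-Glo luminescence; curve fitting and curve-class assignment.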
# * = called active by the depositor; i = inactive; ? = inconclusive; · = no result given; ! = not active in a repeat. An excerpt weighted towards active compounds, which were near 8.8% of everything screened. Unless noted, the call rests on the fitted dose curve; in most records, active means well fitted curve in the direction sought with a large enough effect; inconclusive means small, poorly fitted or top-dose-only effect, or another doubt; inactive means no such curve, though single readings can be large; an effect the other way counts as inactive or inconclusive. Unless noted, on the % scale 0 is the no-effect control and ±100 the full control effect.
SMILES,KB-V1 cytotox,IL-1B inflam inh,KB-3-1 cytotox,HT1080 IDH1KD tx,HT1080-NT tox
Cc1cc(S(=O)(=O)NC(C)C)ccc1OCC(=O)N1CCN(Cc2ccc3c(c2)OCO3)CC1,2.59µM*,-9.4,16.4µM*,?,?
O=C1/C(=C/c2cccc([N+](=O)[O-])c2)N2CCC1CC2,i,-67.7*,i,-3.1%,-7.0%
CC(C)(C)n1nnnc1C(CCc1ccccc1)N1CCC2(CC1)C(=O)NCN2c1ccccc1 (stereo not drawn),?,-60.5*,?,?,?
Oc1ccc(O)c2c1C1(Cl)C(Cl)=C(Cl)C2(Cl)C1(Cl)Cl,i,-60.7*,i,23.1µM*,?
O=C1CC(c2c(F)cccc2Cl)c2c(c3ccccc3oc2=O)O1 (stereo not drawn),i,·,i,·,·
O=S(=O)(NC1CN2CCC1CC2)c1ccc(Cl)cc1 (stereo not drawn),i,-2.3,i,3.4%,4.8%
O=C(/C=C/c1c[nH]c2ccccc12)c1c(O)n(CCc2ccccc2)c(=O)[nH]c1=O,?,·,i,15.4%,8.6%
COC1CC2C=C(C)C=CC=CC(=O)NC(c3ccccc3)CC=CCCC(O)CC(=O)C2=C1O (stereo not drawn),5.8µM*,-112.6*,5.8µM*,1.64µM*,1.84µM*
CC1CCCCC1NC1CCN(C)CC1 (stereo not drawn),i,-13.2,i,-6.2%,-10.2%
Cc1nc2ccccc2c(=O)n1-c1cc(F)ccc1F,i,3.7,i,6.4%,-1.0%
c1ccc(Nc2ccc(Nc3ccccc3)cc2)cc1,i,-24.8,i,-14.4%,-25.5%
COc1cccc(CNCCc2c[nH]c3ccccc23)c1OC,i,12.1,i,0.4%,-15.9%
CCCCN1C(=O)NC(=O)C2(Cc3c(nc4c(C)cccn4c3=O)N3CCc4ccccc4C32)C1=O (stereo not drawn),14.6µM*,26.2,i,-4.8%,0.4%
CCOc1cc2c(cc1OCC)-n1cccc1C(c1ccc(F)cc1)NC2 (stereo not drawn),i,0.0,i,-7.7%,-15.6%
CC(Cc1cnccn1)NCc1c(C(=O)N2CCCCCCC2)nc2ccc(Cl)cn12 (stereo not drawn),i,-15.3,i,20.0%,6.4%
ClCCN(CCCl)c1ccc(C=Nc2ccncc2)cc1,i,·,i,·,·
Nc1ccc(C2(c3ccc(N)cc3)c3ccccc3-c3ccccc32)cc1,i,-171.3*,i,16.4µM*,?
Cc1cc(C=O)c(C)n1C(C)C,i,-3.0,i,23.7%,17.4%
COC(=O)c1cn(Cc2ccc(F)cc2)c2ccccc12,i,3.0,i,?,-21.0%
CCCCCN1C(=O)c2cc(OC)ccc2[C@@]2(C(=O)OCC)Cc3cc(OC)ccc3[C@@H]12,23.1µM*,-69.3*,5.8µM*,13µM*,14.6µM*
O=C(c1ccc2c(c1)ncn2C1CCCCC1)N1CCC2(CC1)OCCO2,9.2µM*,45.3,?,?,?
C[C@]12CCC3C(CC[C@H]4C[C@@H](O)CC[C@]34C)C1CC[C@@H]2OC(=O)[C@H](N)CCCCN (stereo partly drawn),i,-72.3*,i,-0.7%,-21.7%
O=C(Nc1ccc(Cl)c(Cl)c1)c1ccco1,i,?,i,-21.5%,-5.0%
COc1ccc(C(c2nnnn2Cc2ccccc2)N2CCC(n3c(=O)[nH]c4ccccc43)CC2)cc1 (stereo not drawn),?,-1.1,?,?,?
CCN1/C(=C/C=C/C2=[N+](CC)c3ccccc3C2(C)C)C(C)(C)c2ccccc21,8.2µM*,-104.6*,0.0065µM*,10.3µM*,9.2µM*
SMILES,KB-V1 cytotox,IL-1B inflam inh,KB-3-1 cytotox,HT1080 IDH1KD tx,HT1080-NT tox
COCCCn1c(-c2ccc(OC)cc2)cc(C(=O)NC2CCCCCCC2)c1C,i,-52.5*,?,?,?
COc1cc(/C=C2\C[C@H]3[C@@H]4CC=C5C[C@@H](N6CCCC6)CC[C@]5(C)[C@H]4CC[C@]3(C)[C@H]2O)cc(OC)c1OC,2.91µM*,-10.2,i,-22.0%,-10.6%
CCC(=O)N1N=C(c2c(O)n(C)c(=O)n(C)c2=O)CC1c1ccccc1 (stereo not drawn),?,250.0,20.6µM*,6.51µM*,?
O=[N+]([O-])c1cc(C(F)(F)F)c(Cl)c([N+](=O)[O-])c1Nc1ncc(C(F)(F)F)cc1Cl,?,·,1.46µM*,·,·
O=C1NC(=O)C(CCc2ccncc2)(Cc2ccc([N+](=O)[O-])cc2)C(=O)N1,i,26.6,i,14.1%,12.4%
CC[C@@]1(O)C(=O)OCc2c1cc1n(c2=O)Cc2cc3c(N)cccc3nc2-1,i,-112.2*,?,1.3µM*,2.06µM*
C[C@H]1O[C@@H](O[C@H]2[C@@H](O)C[C@@H](O[C@H]3[C@@H](O)C[C@H](O[C@H]4CC[C@@]5(C)[C@H](CC[C@@H]6[C@@H]5CC[C@]5(C)[C@@H](C7=CC(=O)OC7)CC[C@]65O)C4)O[C@@H]3C)O[C@@H]2C)C[C@H](O)[C@@H]1O,?,·,0.0103µM*,·,·
FC(F)(F)c1ccc(CNCCc2c[nH]c3ccccc23)cc1,?,-16.2,i,-0.5%,16.5%
C1=NCCCN2CCCCC12 (stereo not drawn),i,1.7,i,3.9%,4.4%
CN(C)CCCN1c2ccccc2Sc2ccc(Cl)cc21,13µM*!,0.0,?,?,14.6µM*!
C[C@@H]1O[C@@H](O[C@H]2C[C@@H](O)[C@]3(CO)[C@@H]4C(CC[C@]3(O)C2)[C@@]2(O)CC[C@H](C3COC(=O)C3)[C@@]2(C)C[C@H]4O)[C@H](O)[C@H](O)[C@H]1O (stereo partly drawn),1.84µM*,-64.5*,1.16µM*,1.3µM*,5.17µM*
CC(=O)O[C@H]1[C@H]2O[C@]23[C@@H]2CC[C@]4(O)C[C@@H](O)CC[C@]4(C)C2CC[C@]3(C)[C@H]1c1ccc(=O)oc1 (stereo partly drawn),i,?,?,0.0146µM*,0.82µM*
C[C@H]1CC[C@@H]2[C@@H](C)[C@H]3[C@H](C[C@H]4[C@@H]5CC=C6C[C@@H](O[C@@H]7O[C@H](CO)[C@H](O)[C@H](O[C@@H]8O[C@H](CO)[C@@H](O)[C@H](O)[C@H]8O)[C@H]7O[C@@H]7O[C@@H](C)[C@H](O)[C@@H](O)[C@H]7O)CC[C@]6(C)[C@H]5CC[C@]34C)N2C1,?,-98.5*,i,-11.4%,2.9%
OCCN(CC#CC(O)(c1ccccc1)C1CCCC1)CCO (stereo not drawn),i,-0.7,i,17.5%,16.1%

# Assay outcomes deposited in PubChem BioAssay by National Center for Advancing Translational Sciences (NCATS).
